Assay outcomes: PubChem, several laboratories
Peg3 promoter = reduces Peg3 promoter-driven luciferase expression in HeLa; inhibition, % at 20 µM; HeLa PEG-Prom luciferase reporter, luminescence, overnight; actives 1.7% (n = 360,000);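 active = inhibition of at least 50% at 20 µM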
KKLEB cytotox = counter-screen for CF NF-kB inhibitors: cytotoxicity; actives 0.36% (n = 360,000); KKLEB CF airway cells viability, ATPlite luminescence, overnight; active compounds read low; cells stimulated with P. aeruginosa culture filtrate; activity change (cytotoxicity), % at 5 µM; AID 602141;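 active = corrected activity change at or below -50% at 5 µM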
ABHD5-PLIN5 inh = ABHD5-PLIN5 protein interaction inhibition; Q00G26+Q8WTS1; Split G. princeps luciferase complementation, luminescence, 4 h; inhibition, % at 4 µM; actives 0.78% (n = 360,000); AID 602281;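 active = inhibition above the mean inhibition across every tested compound plus 3 SD, cut at about 22% in these data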
Target sequence (Q00G26 whole entry, looked up): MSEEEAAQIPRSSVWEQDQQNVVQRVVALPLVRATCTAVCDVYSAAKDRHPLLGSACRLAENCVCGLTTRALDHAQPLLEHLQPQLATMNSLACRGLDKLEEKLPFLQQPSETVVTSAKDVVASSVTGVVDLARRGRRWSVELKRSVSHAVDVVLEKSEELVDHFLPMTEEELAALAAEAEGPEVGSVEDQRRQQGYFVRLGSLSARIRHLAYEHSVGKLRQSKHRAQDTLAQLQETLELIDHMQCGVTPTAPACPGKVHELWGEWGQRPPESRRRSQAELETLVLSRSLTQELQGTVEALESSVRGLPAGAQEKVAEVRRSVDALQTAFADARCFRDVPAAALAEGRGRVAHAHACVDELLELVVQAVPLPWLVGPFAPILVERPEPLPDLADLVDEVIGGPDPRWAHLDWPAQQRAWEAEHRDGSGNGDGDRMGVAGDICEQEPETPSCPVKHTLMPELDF
Target sequence (Q8WTS1 whole entry, looked up): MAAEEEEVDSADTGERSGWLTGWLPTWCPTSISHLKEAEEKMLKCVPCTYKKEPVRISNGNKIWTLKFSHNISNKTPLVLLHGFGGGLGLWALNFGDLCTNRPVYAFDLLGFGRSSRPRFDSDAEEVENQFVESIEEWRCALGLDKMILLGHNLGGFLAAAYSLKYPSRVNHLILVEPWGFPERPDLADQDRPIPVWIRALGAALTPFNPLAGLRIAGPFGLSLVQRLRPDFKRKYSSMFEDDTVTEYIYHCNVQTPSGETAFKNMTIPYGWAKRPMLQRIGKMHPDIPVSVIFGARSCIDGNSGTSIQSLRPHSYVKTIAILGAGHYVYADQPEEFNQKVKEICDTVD
HIF-2a inh = inhibitors of HIF-2a; actives 0.72% (n = 360,000); AID 624352; 786-0 RCC cells HIF-2a reporter, luciferase luminescence, overnight; inhibition, % at 18.8 µM;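 active = inhibition of the luminescence signal of 40% or more relative to plate controls, in a single-dose primary screen at 18.75 µM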
TRPM1 prom inh = MITF TRPM1 promoter inhibition in SK-MEL-5 cells; SK-MEL-5 TRPM1 promoter luciferase, 24 h; inhibition, % at 12.5 µM; actives 0.83% (n = 330,000); AID 488899;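 active = mean inhibition across replicates of 60% or more, whatever share of single replicates reaches that level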
CF NFkB block = blocks PAF-induced NF-kB reporter in cystic fibrosis cells; KKLEB NF-kB-GFP reporter, GFP fluorescence overnight; inhibition, % at 5 µM; actives 0.86% (n = 360,000);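 active = at least 50% inhibition at 5 µM, scaled per plate between neutral and stimulator controls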;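 also: PAF is a Pseudomonas aeruginosa culture filtrate used as stimulus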
Large screens that a line does not name were inactive. Sampled rows, rich in hits. Any-hit rate of the full collection: about 3.1%.

c1ccc(CCNc2ccnc3cc4ccccc4cc23)cc1	Peg3 promoter 105.6, TRPM1 prom inh 102.6
CN(C(=O)CSc1nnnn1-c1ccc(O)cc1)C1CCCCC1	none
N=c1c2c(ncn1CCCO)Oc1ccc3ccccc3c1C2c1ccccc1 (centres undefined)	none (no result: TRPM1 prom inh)
COc1cc(C=c2c3ccccc3n3c2cc(-c2ccccc2)[n+]3C)cc(OC)c1OC	TRPM1 prom inh 65
O=C(CN1CCOCC1)Nc1nc(-c2ccccc2)cs1	none
COCCCNC(=O)c1ccc2c3c(onc13)-c1ccccc1C2=O	TRPM1 prom inh 82.7
CC(=O)c1sc(NC(=O)C2(F)C(F)(F)C(F)(F)C(F)(F)C(F)(F)C2(F)F)nc1C	KKLEB cytotox -52, CF NFkB block 65
CCOC(=O)c1sc(NC(=O)CCN2CCN(C)CC2)c(C(=O)OCC)c1C	Peg3 promoter 84
Cn1cc(C(=O)CCl)c2ccccc21	Peg3 promoter 50, TRPM1 prom inh 83, CF NFkB block 54
CCCn1c(=O)c2c(nc3n2CCCN3CCc2ccccc2)n(C)c1=O	none
NC(=O)CC(NC(=O)c1cccc(Br)c1)c1ccc(N2CCN(c3ccccn3)CC2)c([N+](=O)[O-])c1 (centres undefined)	HIF-2a inh 81
Cc1c(C#N)c(O)n(C)c(=O)c1N=Nc1ccc(S(N)(=O)=O)cc1	none
CCCC1OC2CC3C4CCC5=CC(=O)C=CC5(C)C4C(O)CC3(C)C2(C(=O)O)O1 (centres undefined)	CF NFkB block 74
CCC(=O)Nc1ccc(Nc2nc(C)c([N+](=O)[O-])c(Nc3ccc(NC(=O)CC)cc3)n2)cc1	Peg3 promoter 53
COC(=O)CCC(=O)N1CCCC(N2CCN(c3cccc(C(F)(F)F)c3)CC2)C1 (centres undefined)	none
Cc1ccccc1N=C1SCCN1C(=O)CN1C(=O)NC2(CCCC2)C1=O	none
CN(Cc1ccccc1)C(=O)c1ccc(Nc2nc(C(N)COCc3ccccc3)cs2)nc1 (centres undefined)	none (no result: TRPM1 prom inh)
Cc1ccc(-c2c[n+](Cc3cccc(Cl)c3)c3n2CCC3)cc1	TRPM1 prom inh 67.4
Cc1cc(C(=O)CCl)c(C)n1Cc1ccco1	Peg3 promoter 62
COc1ccc(N2CCN(C(=O)Cn3ncc4c([nH]c5ccccc54)c3=O)CC2)cc1	Peg3 promoter 53
CCCCCCN(C(=O)CCl)c1ccccc1	KKLEB cytotox -68, CF NFkB block 85
COc1cc(-c2nc(-c3ccc(NC(=O)c4ccc(Br)o4)cc3)no2)cc(OC)c1OC	none
COc1cc2c(cc1OC)C(c1ccc(-c3ccc(Cl)c(Cl)c3)o1)=NCC2	Peg3 promoter 85
CCOc1ccc(N(CC(=O)Nc2cccc(C)c2)S(C)(=O)=O)cc1	none
Cc1ccc(-c2nc3c(c(SCC(=O)N4CCOCC4)n2)Cc2c(CO)cnc(C)c2O3)cc1	none
Cc1ccc(C(=O)NC(c2ccccc2)C(Cl)Cl)cc1 (centres undefined)	none
COCCn1c(=NC(=O)c2ccc(S(=O)(=O)N3CCc4ccccc4C3)cc2)sc2cc(S(N)(=O)=O)ccc21	none
CC(C)(C)NC(=O)C[C@H]1C[C@H](C(=O)N2CCCCC2)[C@@]2(CCc3ccccc3)c3[nH]c4cc(-c5ccco5)ccc4c3CCN2C1=O	none
COc1cccc(C2Oc3ccccc3C3CC(c4cccs4)=NN32)c1 (centres undefined)	ABHD5-PLIN5 inh 22 (no result: TRPM1 prom inh)
O=C1Nc2ccccc2/C1=N\N=C\C1=C(N2CCOCC2)C(=C\c2ccccc2)/CC1	Peg3 promoter 77
COc1ccc(CCN2C(=O)c3cccc4c(C(=O)N5CCCCC5)ccc(c34)C2=O)cc1OC	Peg3 promoter 89.1
CCN1CCN(Cc2ccc(NC(=O)c3cc(NC(=O)c4cc(-c5ccc(OC)cc5)n[nH]4)cc(OC)c3)cc2C(F)(F)F)CC1	TRPM1 prom inh 99
CC(OC(=O)/C=C/c1ccc2ccccc2n1)C(=O)N(C)c1ccccc1 (centres undefined)	none
CC(=Cc1ccccc1)C=C1SC(=S)N(CCCC(=O)Nc2ccc(C(=O)O)cc2)C1=O	none (no result: TRPM1 prom inh)
COc1ccc(C(c2c(O)ccc3ccccc23)N2CCOCC2)c(OC)c1 (centres undefined)	ABHD5-PLIN5 inh 96
CCCn1nc(NS(=O)(=O)c2cccc3nonc23)c2cc3ccccc3nc21	none
Oc1cc2c(cc1O)C(c1ccccc1)CNCC2 (centres undefined)	KKLEB cytotox -58.5
Cc1ccc(N/C(N)=N/c2nc(C)cc(N3CCCCC3)n2)c(C)c1	Peg3 promoter 91
CCCCNC1=CC(=O)C(NCCCC)=CC1=O	none
COCCNc1nc(N)c([N+](=O)[O-])c(NC2CCCCC2)n1	none
CCCCn1c(N)c(-c2nc3ccccc3s2)c2c([N+](=O)[O-])nn(C)c(=O)c21	none
COc1ccc2cc3c(N)nn(C(=O)C4CCC(C(C)(C)C)CC4)c3nc2c1 (centres undefined)	CF NFkB block 82 (no result: TRPM1 prom inh)
COc1ccc(C(O)c2nc(-c3cccc4cccnc34)cs2)cc1 (centres undefined)	none (no result: TRPM1 prom inh)
CC1(C(=O)Nc2cnc3ccccc3c2)CCN1C(=O)CCc1ccccc1 (centres undefined)	none (no result: TRPM1 prom inh)
CC[C@H](C)[C@@H](C(=O)NCCCCCCCCCCC(=O)N1CCN(C(=O)OC(C)(C)C)CC1)n1cc(CCCCCNC(=O)OC(C)(C)C)nn1	TRPM1 prom inh 65
CCOC(=O)c1c(C)n(-c2ccc(C)cc2)c2ccc(OCC(O)CN3CCN(C)CC3)cc12 (centres undefined)	Peg3 promoter 78.5, ABHD5-PLIN5 inh 22.3
COc1cc(C2CC(=O)c3c(ccc4ccccc34)N2)ccc1O (centres undefined)	none
CN(C)CCNC(=O)c1cccc2ccc(-c3ccc(-c4ccccc4)cc3)nc12	Peg3 promoter 93, TRPM1 prom inh 70
CSc1nc(Nc2ccc(Cl)cc2)c(C#N)c(=O)[nH]1	Peg3 promoter 52.8
CCN(CC)c1ccc(/C=C/c2cccc[n+]2C)c(OC)c1	TRPM1 prom inh 68
CCC(C)N(CCNC(=O)c1ccc2c(c1)NC(=O)c1ccccc1S2)C1CCCCC1 (centres undefined)	Peg3 promoter 76.0
COCCCNC(=O)/C(=C\c1cccn1C)NC(=O)c1cccs1	none
CC(C(=O)Nc1ccccc1C(F)(F)F)N1CCN(C)CC1 (centres undefined)	none
Cc1nc(NC(=O)/C=C/c2ccccc2)sc1C(=O)Nc1ccccc1Cl	none
